Experimental data published in PubChem BioAssay.
The source made the active and inactive calls.

Key:
[1] = tested on: Human papillomavirus type 1a protein E7 (residues 44-93); assay: small molecules binding HPV E7 44-93 – biochemical, small-molecule microarray, residues 44-93, 635 nm fluorescence, primary screen (AID 1108); conditions: fluorescence 635 nm, higher = more signal;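 further: E7 fragment applied at 1 µg/mL in TBST for 1 h at 4 C; score combines spot fluorescence with its signal to noise ratio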
[2] = hepatitis C replication reporter changes, two-sided – Huh7 cells, luciferase reporter, HCV replication inhibitor project, primary screen (AID 1109); conditions: Huh7 HCV replicon luciferase reporter, 48 h; higher = more signal;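 further: huh7 hepatoma cells harbouring a luciferase neomycin HCV replicon reporter; luciferase luminescence as measure of HCV replicon replication; test concentration not given here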
[3] = target: Left-right determination factor 2 (Homo sapiens) (UniProt O00292); assay: small molecules binding LEFTY2 protein – biochemical, small-molecule microarray, 635 nm fluorescence scan, primary screen (AID 1110); conditions: higher = more signal
Sequence of Left-right determination factor 2 (Homo sapiens) (O00292 whole entry, looked up): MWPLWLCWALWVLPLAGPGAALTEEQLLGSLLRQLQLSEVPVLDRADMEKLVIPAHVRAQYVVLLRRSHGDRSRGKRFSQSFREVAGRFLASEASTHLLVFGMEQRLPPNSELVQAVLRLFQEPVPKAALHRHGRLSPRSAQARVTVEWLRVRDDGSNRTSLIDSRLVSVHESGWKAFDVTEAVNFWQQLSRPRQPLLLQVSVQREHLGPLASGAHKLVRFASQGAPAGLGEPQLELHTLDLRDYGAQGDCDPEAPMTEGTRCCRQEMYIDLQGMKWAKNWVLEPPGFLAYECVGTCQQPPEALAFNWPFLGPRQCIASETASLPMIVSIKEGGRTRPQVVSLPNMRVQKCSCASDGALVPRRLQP

[4] = target: Calmodulin-1 (Homo sapiens) (UniProt P0DP23); assay: small molecules binding calmodulin-1 with EGTA – biochemical, small-molecule microarray, Cy5-labelled CALM1, profiling panel (AID 1111); conditions: Cy5-CALM1 binding fluorescence, higher = more signal;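 further: labelled calmodulin applied in Tris saline Tween buffer holding calcium plus EGTA and DTT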
[5] = target: Calmodulin-1 (Homo sapiens) (UniProt P0DP23); assay: small molecules binding Ca-loaded calmodulin-1 – biochemical, small-molecule microarray, Cy5-labelled CALM1, plus calcium, artefact control for SMM control-protein annotation, profiling panel (AID 1112); conditions: Cy5-CALM1 binding fluorescence, higher = more signal;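 further: score merges spot fluorescence with signal to noise from triplicate slides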
[6] = probe aWnt5a binding to arrayed compounds – biochemical, biotinylated probe, 635/667 nm fluorescence, primary screen (AID 1113); conditions: small-molecule microarray, higher = more signal;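 further: score merges 667 nm fluorescence intensity with signal-to-noise per printed feature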
[7] = probe aShh binding to arrayed compounds – biochemical, biotinylated probe, 635/667 nm fluorescence, primary screen (AID 1114); conditions: small-molecule microarray, higher = more signal;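 further: probe is biotin-labelled aShh protein from a stem cell growth factor screen; measures binding of labelled protein to compounds printed on the slide; score merges feature fluorescence at 667 nm with signal-to-noise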
[8] = probe aNog binding to arrayed compounds – biochemical, biotinylated probe, 635/667 nm fluorescence, primary screen (AID 1115); conditions: small-molecule microarray, higher = more signal;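 further: probe is biotinylated aNog protein used at 0.15 µg/mL for 1 h at 4 C; z-score combines 667 nm fluorescence of each spot with its signal to noise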
[9] = target: Torsin-1A-interacting protein 1 (Homo sapiens) (UniProt Q5JTV8); assay: compound microarray binding of lysate hLAP1 – cell lysate, small-molecule microarray, COS7 lysate, 635/667 nm fluorescence, primary screen (AID 1116); conditions: 635 nm fluorescence, higher = more signal
Sequence of Torsin-1A-interacting protein 1 (Homo sapiens) (Q5JTV8 whole entry, looked up): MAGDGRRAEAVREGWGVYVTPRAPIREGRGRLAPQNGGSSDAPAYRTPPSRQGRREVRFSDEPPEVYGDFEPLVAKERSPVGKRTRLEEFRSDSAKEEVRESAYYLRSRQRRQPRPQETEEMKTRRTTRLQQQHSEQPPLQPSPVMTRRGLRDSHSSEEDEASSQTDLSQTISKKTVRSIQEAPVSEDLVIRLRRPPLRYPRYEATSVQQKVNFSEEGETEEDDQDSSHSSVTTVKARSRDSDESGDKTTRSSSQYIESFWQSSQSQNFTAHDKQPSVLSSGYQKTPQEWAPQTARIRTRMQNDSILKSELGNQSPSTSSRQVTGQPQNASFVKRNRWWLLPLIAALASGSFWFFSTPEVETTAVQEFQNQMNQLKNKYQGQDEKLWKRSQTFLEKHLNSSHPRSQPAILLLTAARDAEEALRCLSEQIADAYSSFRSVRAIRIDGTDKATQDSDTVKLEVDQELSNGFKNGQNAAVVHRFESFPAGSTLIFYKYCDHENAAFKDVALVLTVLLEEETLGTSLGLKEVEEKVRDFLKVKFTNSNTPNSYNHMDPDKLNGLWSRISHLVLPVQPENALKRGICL

[10] = target: Alpha-bungarotoxin (Bungarus multicinctus) (UniProt P60615); assay: compounds binding labelled alpha-BTX control protein – biochemical, small-molecule microarray, Alexa647 label, 635/667 nm fluorescence, artefact control for SMM control protein annotation, profiling panel (AID 1117); conditions: alpha-BTX-A647 binding fluorescence, higher = more signal
Sequence of Alpha-bungarotoxin (Bungarus multicinctus) (P60615 whole entry, looked up): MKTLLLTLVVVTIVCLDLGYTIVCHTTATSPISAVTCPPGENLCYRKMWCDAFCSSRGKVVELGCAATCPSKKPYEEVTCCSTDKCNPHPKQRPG

Albumin (Bos taurus) = Albumin (Bos taurus) (UniProt P02769); assay: compounds binding labelled BSA control protein – biochemical, small-molecule microarray, Alexa647 label, 635/667 nm fluorescence, artefact control for SMM control protein annotation, profiling panel (AID 1118); conditions: BSA-A647 binding, fluorescence 635 nm, higher = more signal;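 further: score merges 667 nm emission intensity and signal-to-noise per printed compound spot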
Sequence of Albumin (Bos taurus) (P02769 whole entry, looked up): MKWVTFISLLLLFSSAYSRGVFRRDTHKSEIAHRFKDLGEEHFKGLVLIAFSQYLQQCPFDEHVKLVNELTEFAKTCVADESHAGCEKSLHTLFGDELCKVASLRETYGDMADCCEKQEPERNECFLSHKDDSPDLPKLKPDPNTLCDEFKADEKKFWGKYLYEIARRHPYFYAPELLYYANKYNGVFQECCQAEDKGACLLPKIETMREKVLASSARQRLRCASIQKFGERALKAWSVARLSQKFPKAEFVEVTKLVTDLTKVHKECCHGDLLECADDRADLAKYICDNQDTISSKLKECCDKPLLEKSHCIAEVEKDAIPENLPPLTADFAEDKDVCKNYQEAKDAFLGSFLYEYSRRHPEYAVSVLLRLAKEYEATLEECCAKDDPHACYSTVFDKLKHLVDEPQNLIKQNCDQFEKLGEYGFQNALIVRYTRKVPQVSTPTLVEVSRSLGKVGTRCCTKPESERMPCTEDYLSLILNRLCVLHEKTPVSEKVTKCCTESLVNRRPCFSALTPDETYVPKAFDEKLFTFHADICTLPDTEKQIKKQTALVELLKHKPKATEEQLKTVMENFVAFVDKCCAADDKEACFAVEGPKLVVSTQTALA

[11] = probe aXIP binding to arrayed compounds – biochemical, NeuroSMM set, 635/667 nm fluorescence, primary screen (AID 1119); conditions: small-molecule microarray, higher = more signal, called active from +8 up or from −8 down;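 further: probe is the protein aXip251-270 applied at 1 µg/mL to compound-printed slides; binding of probe to printed compounds measured as 667 nm fluorescence plus signal to noise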
[12] = probe aNOTCH3 binding on compound microarray – biochemical, small-molecule microarray, 635/667 nm fluorescence, primary screen (AID 1120); conditions: higher = more signal;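 further: probe is a biotin-tagged antibody raised against NOTCH3 rather than NOTCH3 protein; score merges spot fluorescence near 667 nm with spot signal to noise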
[13] = probe aNOTCH2 binding on compound microarray – biochemical, small-molecule microarray, 635/667 nm fluorescence, primary screen (AID 1121); conditions: higher = more signal;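 further: score merges feature fluorescence read at 667 nm with its signal to noise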
[14] = target: Carbonic anhydrase 2 (Homo sapiens) (UniProt P00918); assay: compounds binding carbonic anhydrase 2 – biochemical, small-molecule microarray, Alexa647-labelled CAII, profiling panel (AID 1122); conditions: CAII-A647 binding fluorescence, higher = more signal
[15] = COS7 lysate on small-molecule microarray, probe aHis, 635 nm (AID 1123); conditions: COS7 cell lysate, fluorescence, higher = more signal;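 further: z-score combines 667nm fluorescence intensity with signal-to-noise per printed compound spot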
[16] = probe aLAP1 signal on lysate-treated microarray – cell lysate, small-molecule microarray, COS7 lysate, primary screen (AID 1124); conditions: probe aLAP1, fluorescence, higher = more signal;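 further: lysate comes from COS7 cells expressing LAP1 and is applied at 0.3 µg/mL; score merges spot fluorescence near 667 nm with signal-to-noise over triplicate slides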
Sam68 (KHDRBS1) = assay: compounds binding KHDRBS1 protein – biochemical, small-molecule microarray, 635 nm fluorescence, primary screen (AID 1125); conditions: higher = more signal;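 further: score merges 667 nm channel intensity with signal to noise over triplicate slides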
[17] = tested on: Chordin-like protein 2 (CHRDL2); assay: compounds binding chordin-like 2 – biochemical, small-molecule microarray, 635 nm fluorescence, primary screen (AID 1126); conditions: fluorescence 635 nm, higher = more signal;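 further: printed compound slides probed with Chrdl2 protein at 4 µg/mL for 1 h at 4 C; score merges 667 nm emission intensity with signal to noise over three replicate slides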
[18] = target: Concanavalin-A (Canavalia ensiformis) (UniProt P02866); assay: compounds binding concanavalin A lectin – biochemical, small-molecule microarray, Alexa647 label, 635 nm, artefact control for SMM control protein annotation, primary screen (AID 1127); conditions: ConA-A647 binding fluorescence, higher = more signal;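 further: z combines 667 nm emission intensity with signal-to-noise across three replicate slides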
Sequence of Concanavalin-A (Canavalia ensiformis) (P02866 whole entry, looked up): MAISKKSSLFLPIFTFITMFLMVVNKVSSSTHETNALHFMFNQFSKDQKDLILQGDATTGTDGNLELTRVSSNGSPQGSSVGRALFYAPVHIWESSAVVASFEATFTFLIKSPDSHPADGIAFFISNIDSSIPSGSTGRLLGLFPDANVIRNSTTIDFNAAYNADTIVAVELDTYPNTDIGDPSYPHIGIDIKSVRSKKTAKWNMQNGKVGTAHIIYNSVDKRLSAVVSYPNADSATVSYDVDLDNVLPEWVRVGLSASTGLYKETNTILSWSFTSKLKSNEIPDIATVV

Row | Compound | composite z-score [1] | z-score [2] | composite z-score [3] | composite z-score [4] | composite z-score [5] | composite z-score [6] | composite z-score [7] | composite z-score [8] | composite z-score [9] | composite z-score [10] | composite z-score (Albumin (Bos taurus)) | composite Z-score [11] | composite z-score [12] | composite z-score [13] | composite z-score [14] | composite z-score [15] | composite z-score [16] | composite z-score (Sam68 (KHDRBS1)) | composite z-score [17] | composite z-score [18]
1 | CCOC(=O)CCN1C(=O)[C@H]2[C@H]3[C@H](O)[C@H](O)CC(=NNC(=O)OCc4ccc(OC)cc4)[C@@H]3CC[C@H]2C1=O | -0.75 | -0.552 | 0.554 | 0.715 | -0.0636 | -0.124 | -0.323 | -0.118 | 0.94 | 1.21 | 0.0708 | 0.101 (inactive) | -0.153 | -0.104 | 0.244 | 1.31 | -0.239 | 0.427 | 0.388 | 1.09
2 | COc1ccc(O[C@@H]2[C@H](O)CO[C@H]2C=CC#Cc2ccccc2)cc1 | -0.289 | -0.0351 | 0.347 | -0.414 | -0.789 | -0.1 | -0.138 | -0.234 | 0.17 | -0.891 | -0.0002 | 0.497 (inactive) | -0.166 | -0.171 | 0.177 | 0.297 | 0.0594 | -0.016 | 0.229 | -0.301
3 | COc1ccc([Si](C)(C)[C@H]2[C@H](CC(=O)N3CCC[C@H]3CO)O[C@@]3(C(=O)N(Cc4cccc(N5C(=O)COc6ccccc65)c4)c4ccccc43)[C@@H]2C)cc1 | 1.08 | -2.51 | 0.805 | 1.36 | 0.487 | 0.0556 | -0.17 | 0.274 | 1.16 | -0.654 | 0.34 | 0.33 (inactive) | 0.0293 | -0.0556 | 0.437 | 2.38 | 0.125 | 1.26 | 0.959 | 0.997
4 | COc1ccc([Si](C)(C)[C@H]2[C@H](CCO)O[C@@]3(C(=O)N(Cc4cccc(NC(=O)[C@H](C)O)c4)c4ccccc43)[C@@H]2C)cc1 | 1.39 | -5.13 | 0.383 | 0.922 | -0.14 | -0.101 | 0.0144 | -0.074 | 0.798 | 1.36 | 0.564 | 1.49 (inactive) | 0.0306 | -0.13 | 0.395 | 1.55 | 0.335 | 1.27 | 0.189 | 1.11
5 | O=C1CCCC=C1C(O)CCOCc1ccccc1 (stereo not given) | -0.649 | 0.939 | 0.408 | -0.314 | -0.605 | -0.0735 | -0.209 | -0.0236 | 0.266 | 0.129 | -0.492 | -0.32 (inactive) | -0.0072 | -0.108 | -0.0262 | -0.202 | -0.195 | -0.887 | 0.309 | -0.299
6 | CC(C)NC(=O)[C@@]1(c2ccc([N+](=O)[O-])cc2)CC(=O)N(CC23CC4CC(CC(C4)C2)C3)[C@@H]1c1ccc(CO)cc1I | 1.36 | -3.4 | 0.0161 | 0.613 | 0.273 | -0.0107 | 0.0796 | -0.41 | 0.981 | 0.442 | -0.0212 | 0.567 (inactive) | 0.299 | 0.23 | 0.241 | 0.997 | 1.04 | 1.27 | 0.111 | 0.93
7 | O=C1C[C@@H](O)[C@@H](O)[C@@H]2[C@@H]3C(=O)N(C4CCCCC4)C(=O)[C@@H]3CC[C@H]12 | 0.717 | -0.0951 | 0.456 | -0.0292 | -0.57 | -0.114 | -0.309 | 0.0051 | 0.473 | -0.0214 | 0.258 | -0.236 (inactive) | 0.0208 | -0.0761 | 0.168 | 0.323 | -0.505 | 0.742 | 0.325 | 0.564
8 | N#Cc1ccc(NN2C(C(O)c3cc(C(F)(F)F)cc(C(F)(F)F)c3)C=CC3C(=O)N(c4ccccc4)C(=O)C32)cc1 (stereo not given) | 1.39 | -1.99 | 0.224 | 2.44 | 0.892 | -0.0009 | 0.0326 | -0.753 | 1.73 | 0.692 | 0.996 | 0.239 (inactive) | 0.425 | 0.0388 | 0.612 | 2.82 | 0.557 | 1.33 | -0.904 | 1.19
9 | CCCCc1nc2c(c3c1C[C@H](C)OC3)CN(CCC(C)C)CC2 | 1.23 | -0.953 | 0.893 | -0.0635 | -0.747 | -0.0704 | -0.164 | 0.372 | 0.089 | 0.595 | 0.627 | -0.214 (inactive) | -0.0343 | -0.16 | 0.221 | 1.68 | 0.44 | 1.31 | 0.388 | 0.934
10 | CO[C@@H]1COC(=O)CCC[C@@H](C)[C@H](OC)COC(=O)CCC[C@H]1C | -0.341 | -1.38 | 0.862 | -0.454 | -0.966 | -0.0445 | -0.206 | -0.303 | 0.665 | -0.12 | -0.27 | 0.231 (inactive) | -0.0967 | -0.0907 | -0.277 | -0.307 | -0.0693 | -0.12 | 0.777 | -0.302
11 | O=C(NN=C1C[C@@H](O)[C@@H](O)[C@@H]2[C@@H]3C(=O)N(c4ccc(F)cc4F)C(=O)[C@@H]3CC[C@@H]12)OCc1ccccc1 | 0.782 | -0.769 | 0.312 | -0.0007 | -0.226 | 0.0354 | -0.0553 | -0.562 | 0.547 | 0.736 | 0.458 | -0.662 (inactive) | 0.0952 | -0.123 | 0.129 | 0.229 | 0.3 | 0.661 | 0.272 | 0.247
